This is a sample that favours compounds with a hit; in the whole collection about 0.45% have one here.
FMDV antiviral – Primary qHTS Assay for Foot and Mouth Disease Virus Antivirals against NCGC Sytravon and CBC Compound Libraries: Firefly Luciferase Signal; FMDV antiviral cell assay, firefly luciferase signal; Potency, µM (series often up to 57.5 µM), for the others: top-dose activity change, negative = inhibition, usual class: inhibitors; hit rate 0.23% among 120,000; AID 1745856, 2022; note: nearly all actives have a fitted effect of over 60% in size
FMDV RLuc – Primary qHTS Assay for Foot and Mouth Disease Virus Antivirals against NCGC Sytravon and CBC Compound Libraries: Renilla Luciferase Signal; AID 1745857, 2022; FMDV replicon cells, Renilla luciferase signal; Potency, µM (series often up to 57.5 µM), inactives show at the top dose activity change, negative = inhibition, most hits filed as inhibitors; hit rate 0.32% among 120,000; note: nearly all actives have a fitted effect of over 55% in size
* hit, by the source's call; ? = inconclusive; [ ] = remark or other dose. Calls come from the whole dose curve. % is set by controls: 0 for no effect and ±100 for the full control effect; potency is the fitted concentration of half-maximal effect.

SMILES	FMDV antiviral	FMDV RLuc
C[C@H]1O[C@@H](O[C@H]2[C@@H](O)C[C@H](O[C@H]3[C@@H](O)C[C@H](O[C@H]4CC[C@@]5(C)[C@H](CC[C@@H]6[C@@H]5CC[C@]5(C)[C@@H](C7=CC(=O)OC7)CC[C@]65O)C4)O[C@@H]3C)O[C@@H]2C)C[C@H](O)[C@@H]1O	?	-74%
CC(=O)OC1CC(OC2C(O)CC(OC3C(O)CC(OC4CC(O)C5(C)C(CC[C@@H]6[C@@H]5CCC5(C)C(C7=CC(=O)OC7)CCC65O)C4)OC3C)OC2C)OC(C)C1O (some centres undefined)	0.56µM*	0.89µM*
Cc1ccc(-c2csc(NC(=O)c3cnc4c(cnn4C(C)C)c3)n2)cc1C	11µM*	?
CCc1ccc(-c2nc(C)c(C(C)=O)s2)cc1	129%	14%
Nc1nc2c(s1)C(c1cccc(Cl)c1Cl)CC(=O)N2 (centres undefined)	12%	-2%
Cc1nnc(NC(=O)C(Oc2ccccc2)c2ccccc2)s1 (centres undefined)	-2%	4%
C=C(COC(C)=O)C1Cc2c(ccc3c2OC2COc4cc(OC)c(OC)cc4C2C3=O)O1 (centres undefined)	?	0.2µM*
Oc1ccc2c(c1)OCCOCCOc1cc(O)ccc1OCCO2	19%	10%
COc1ccc(-c2nc(C(=O)N3CCCCC3C)nn2-c2ccccc2Cl)cc1 (centres undefined)	22%	22%
COc1ccc(-c2ocnc2C(=O)NCc2cc(OC)ccc2OC)cc1	9%	22%
CCOC(=O)CS(=O)(=O)c1nc(-c2ccc(F)cc2)cc(C(F)(F)F)n1	?	28µM*
O=C(O)c1cc(NCc2ccc(OCc3ccccc3)cc2)ccc1N1CCOCC1	?	28µM*
CCCCOc1ccc(C(=O)NCCS(=O)(=O)N2CCN(c3ccccc3OC)CC2)cc1	18µM*	?
COc1ccc(-c2nc(C)c(-c3ccccc3)s2)cc1	267%	25%
O=C(NCc1cccs1)c1nn(-c2ccccc2Cl)nc1CO	?	21%
CN(C)CCCNC(=O)c1cc(-c2ccccc2)nc2ccccc12	-11%	-14%
CC1OC(OC2C(O)CC(OC3C(O)CC(OC4CCC5(C)C(CC[C@@H]6[C@@H]5CCC5(C)C(C7=CC(=O)OC7)CCC65O)C4)OC3C)OC2C)CC(O)C1O (some centres undefined)	0.25µM*	0.56µM*
Cc1ccccc1NC(=O)c1sc2nc3c(cc2c1N)CN(C(C)C)CC3	?	14µM*
N#C/C(=C/c1cccc(O)c1)C(=O)c1c[nH]c2cc(F)ccc12	-14%	-13%
Cc1cccc(N2CCN(c3ncnc4c3nc3n4CCCCC3)CC2C)c1 (centres undefined)	2.8µM*	2.5µM*
O=C(O)CCCCCCCCCCCl	2%	-1%
COc1cccc(C(=O)N2CCC(c3nc4ccccc4s3)CC2)c1	-8%	-4%
CCOc1ccc2ccccc2c1C=O	18%	-4%
C[C@@H](O[C@H]1OCCN(Cc2n[nH]c(=O)[nH]2)[C@H]1c1ccc(F)cc1)c1cc(C(F)(F)F)cc(C(F)(F)F)c1	?	32µM*
CN(C)CCCNC(=O)c1cc(-c2ccc(-c3ccccc3)cc2)nc2ccccc12	99%	8.9µM*
SMILES	FMDV antiviral	FMDV RLuc
C(#CCN1CCN(CC#CCOCc2ccccc2)CC1)COCc1ccccc1	-7%	-3%
COc1cc(C=O)ccc1O	-1%	2%
COC(=O)COc1ccccc1/C=C/C(=O)c1cc2ccccc2o1	15%	-3%
CCOC(=O)COc1ccc2c(=O)c(Oc3ccc(C(=O)OC)cc3)c(C(F)(F)F)oc2c1	4%	-3%
CC1=C2C(=O)CC(c3cccc(Cl)c3)CC2=Nc2ccccc2N1 (centres undefined)	?	18µM*
CN(C)CCNc1oc(-c2cccs2)nc1C#N	-9%	3%
CCn1c2c(c(=O)n3ncc(C(=O)N4CCN(c5ccc(Cl)cc5)CC4)c13)CN(Cc1ccc(OC)cc1)CC2	?	22µM*
Cc1nc(C(=O)O)ccc1C#N	19%	-5%
CCOc1ccc2nc(SCC(=O)N3CCN(S(=O)(=O)c4ccccc4)C3C(C)C)[nH]c2c1 (centres undefined)	25µM*	?
CO/C=C(/C(=O)OC)c1ccccc1Oc1cc(Oc2ccccc2C#N)ncn1	?	18µM*
N#C/C(=C/c1cccc(O)c1)c1ccc(C(F)(F)F)cn1	205%	-2%
Cc1ccc(-n2nc(CO)c(C(=O)NCC(c3ccccc3)c3ccccc3)n2)cc1	-22%	-12%
CC(=O)c1c(C)[nH]c(C(=O)C(C)N(C)Cc2cccc(F)c2)c1C (centres undefined)	?	4µM*
Cn1nc(C(=O)Oc2cccc(Cl)c2Cl)c2ccccc2c1=O	1%	-7%
CCOC(=O)c1ccc(NC(=O)c2cnn3c(=O)c4c(n(CC)c23)CCN(Cc2ccc(OC)cc2)C4)cc1	-15%	8%
CSc1ccc(CN(C)C(=O)CSc2nnc(COc3ccc(Cl)cc3)n2C)cc1	10µM*	4µM*
COc1cc(/C=C2\NC(=O)NC2=O)c(Br)cc1OCC(=O)O	-15%	-8%
CC(=O)Nc1ccc(CNC(=O)c2nccnc2N)cc1	18%	18%
O=C(Nc1nc(-c2ccncc2)cs1)c1ccc(S(=O)(=O)N2CCCCC2)cc1	5%	-11%
CC(C)N(Cc1ccccc1)C(=O)c1cc2ccc3cccnc3c2[nH]1	25µM*	8.9µM*
CC12CC[C@H]3[C@@H](CCC4(O)CC(O[N+](=O)[O-])CCC34CO[N+](=O)[O-])C1(O)CCC2C1=CC(=O)OC1 (some centres undefined)	?	10µM*
Cn1c(=O)c2c(ncn2CC(=O)Nc2nc(-c3ccc(C4CCCCC4)cc3)cs2)n(C)c1=O	66%	?
Cc1ccc(NS(=O)(=O)c2ccc(-c3cnc(C4CC4)o3)cc2)cc1F	-26%	135%
CC(=O)N1c2c(cc(Br)cc2S(=O)(=O)Nc2ccc(OC(F)(F)F)cc2)CC1C (centres undefined)	?	190%
Nc1cccc(NS(N)(=O)=O)c1	-1%	-6%
SMILES	FMDV antiviral	FMDV RLuc
C/C(=C\C=C\c1ccco1)C(=O)c1ccc(Br)cc1	-8%	-8%
C(=N\Nc1ccc2ccccc2n1)/c1cccs1	-79%	?
CCS(=O)(=O)c1ncc(Cl)c(C(=O)N(Cc2ccccc2)Cc2ccco2)n1	22µM*	-1%
CC1(C)CC(=O)C2=C(C1)Nc1cc3c(cc1C2c1ccc(OCC(=O)O)cc1)OCO3 (centres undefined)	7%	7%
COc1ccc(Cl)cc1-n1c(/C=C/c2cccc3ccccc23)nc2ccccc2c1=O	-23%	24%
COc1ccc(-c2nc(CS(=O)(=O)CC(=O)NCc3cccnc3)c(C)o2)cc1	13%	6%
COc1ccc(C(=O)C(C#N)C(=O)c2ccc(C)c(OC)c2)cc1 (centres undefined)	18%	26%
Nc1cccc(C#Cc2ccccc2)c1	166%	18%
CC1CCCCN1Cc1cc(=O)oc2cc(-c3ccccc3)c(O)cc12 (centres undefined)	0%	0%
CNc1snc(C)c1C(=O)OCc1csc(-c2ccc(F)cc2)n1	?	0.71µM*
COc1ccccc1C(=O)OC(c1ccc(NC(=O)c2ccc(OC(F)F)cc2)cc1)(C(F)(F)F)C(F)(F)F	21%	-10%
COc1cc(C2C(C#N)=C(SCc3ccccc3)NC3=C2C(=O)CCC3)cc(OC)c1OC (centres undefined)	0%	0%
N#Cc1ccc(CN2CCN(C(=O)C3CC=CCC3)CC2)cc1 (centres undefined)	6%	0%
Cc1noc(C)c1CS(=O)(=O)c1ccccc1Cl	3%	16%
Cc1c(CC(=O)NCc2ccc(Cl)cc2)c(=O)oc2c(C)c(O)ccc12	22%	16%

From PubChem
